# Results reported in PubChem BioAssay AID741 (SRMLSC, 2007).
# Inconclusive results are not listed. Calls of active or inactive are those of the source. No stated cut-off is given here; in the data, active means toxicity enhancement factor above about 0.054; inconclusive means between about 0.00067 and that limit; inactive means weaker than that.
# Test: MRP-overexpressing cell chemosensitization – dose response (AID 741)
# Settings: MRP-overexpressing cells, viability with/without cytotoxic drug; slope difference: measured here: slope difference tox minus reversal, stronger effect = higher value; toxicity enhancement factor: stronger effect = higher value; viability: measured here: viability series, compound alone, at 10 µM, stronger effect = lower value
compound,measurement,value
O=C1CCCC2C3CCCN4CCCC(CN12)C34 (stereo unspecified),slope difference,-0.494
same,toxicity enhancement factor,-0.0048 (inactive)
same,viability,94.7%
O[C@H]1[C@H](O)[C@@H](O)CN2CC[C@H](O)[C@H]12,slope difference,-0.39
same,toxicity enhancement factor,-0.0036 (inactive)
same,viability,98.5%
